High-throughput results deposited in PubChem by University of Kansas High Throughput Screening Laboratory.
Sampled rows, rich in hits. Any-hit rate of the full collection: about 3.6%.
mHTT-CaM PPI inh – inhibitors of human mutant huntingtin-calmodulin interaction. P42858. AlphaScreen His-mHTT/GST-CaM binding, luminescence. inhibition, % at 15 µM. hit rate 3.6% among 190,000. AID 1671202;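 further: 0% = both proteins with DMSO and 100% = one protein alone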
Pf apPOL inh – Pf-apPOL DNA polymerase inhibition; Recombinant Pf-apPOL, molecular beacon fluorescence, 1.5 h; inhibition, % at 10 µM; hit rate 0.25% among 210,000; AID 1794808
* hit, by the source's call; / = not tested or not shown; ! = a repeat was not active. No stated cut-off is given here; in the data, active means inhibition above about 50%; inactive means the rest.

SMILES	mHTT-CaM PPI inh	Pf apPOL inh
O=C(c1cccs1)N1CCCC(c2ccnc(Nc3ccccc3F)n2)C1 (stereo not drawn)	30	-1
CC1=C/C(=C/c2ccc(-c3ccc([N+](=O)[O-])cc3)o2)C(=O)O1	19	3
Nc1ccc(N=Nc2ccccc2)c(N)n1	52*	/
Cc1ccc2[nH]c3c(c2c1)CCC1C3=NNC1c1ccco1 (stereo not drawn)	79*	-4
CC(=O)N1CCCN(c2nc3c(s2)c(C)nn3-c2cccc(C)c2)CC1	21	8
OC(COCC12CC3CC(CC(C3)C1)C2)CN1CCN(c2cccc(Cl)c2)CC1 (stereo not drawn)	99*	-3
O=C(Nc1nc(-c2ccccn2)cs1)c1ccc(S(=O)(=O)N2CCc3ccccc32)cc1	97*	2
Cc1onc(-c2ccccc2)c1C1=N/C(=C\c2cccc(Br)c2)C(=O)O1	3	0
COc1ccc(NC(=O)CN(c2ccc(C)cc2C)S(C)(=O)=O)cc1OC	3	-13
CCOc1ccc(/C=C2\Sc3ccccc3C2=O)cc1	1	2
CC(C)C1C(=O)N(Cc2cn(CCC3OCCO3)nn2)CCS(=O)(=O)N1Cc1ccc(-c2ccc(F)nc2)cc1 (stereo not drawn)	37	2
CCCc1nc2cccnc2n1C1CCN(C(=O)c2cc(C)ccc2C)C1 (stereo not drawn)	11	-1
CCc1ccc(C(Nc2ccccn2)c2ccc3cccnc3c2O)cc1 (stereo not drawn)	97*	-2
COc1ccc(-n2c(C)cc(CN)c2C)cc1	64*	-1
Cc1ccc(C2=NN(C(=O)CN3CCOCC3)C(c3cc(C)ccc3C)C2)c(C)c1 (stereo not drawn)	65*	-2
CC(C)C(=O)N(C)CC(=O)N1N=C(c2ccccc2F)CC1c1ccccc1F (stereo not drawn)	17	0
Cc1ccc2[nH]cc(CCN3CC(C(=O)Nc4cccc(Cl)c4)CC3=O)c2c1 (stereo not drawn)	47	-2
O=C(NCCN1CCc2ccccc2C1)c1ccc2ncnc(N3CCCC3)c2c1	-1	1
Cc1ccc(NC(=O)Cn2[nH]c3c(cnc4ccc(Cl)cc43)c2=O)cc1	-7	-2
CC1(C)C2CCC1(C)C(OCC(O)CN1CCN(Cc3ccccc3)CC1)C2 (stereo not drawn)	24	-4
COc1cc(NC(=O)CS(=O)(=O)c2ccc(C(F)(F)F)cc2Cl)c(OC)cc1Cl	2	-3
O=c1[nH]c(SCc2ccccc2Cl)nc2c1CN(Cc1ccccc1)CC2	1	-2
O=C(Nc1ccccc1C(=O)O)c1cccc(C(=O)Nc2ccccc2C(=O)O)c1	70*	-1
O=C(NC(Nc1ccc([N+](=O)[O-])cc1)C(Cl)(Cl)Cl)c1cccc([N+](=O)[O-])c1 (stereo not drawn)	98*	-1
CCN1C(=O)c2cccc3c(NC(=O)c4ccccc4[N+](=O)[O-])ccc1c23	2	1
SMILES	mHTT-CaM PPI inh	Pf apPOL inh
CS(=O)(=O)Oc1ccc2c(c1)OC(=Cc1ccccc1Cl)C2=O	-1	-6
COc1cccc(C(=O)Nc2c3c(nn2-c2ccccc2C)CSC3)c1	41	-3
O=C(c1ccc(OCC2CCN(C(=O)c3cccc(Cl)c3)CC2)cc1)N1CCCC1	31	-1
COc1ccc2[nH]cc(CCN3CC(C(=O)Nc4ccc5c(c4)CCC5)CC3=O)c2c1 (stereo not drawn)	61*	-4
CCCN1CCN(c2ncc3c(n2)CCN(Cc2ccc(C)c(C)c2)C3)CC1	34	0
O=C1NN(c2cccc(Cl)c2)C(=O)/C1=C/c1cccn1-c1ccc([N+](=O)[O-])cc1	20	2
Cc1ccc(S(=O)(=O)N2CCN(S(=O)(=O)c3ccccc3)C2c2ccccc2)cc1 (stereo not drawn)	-14	-5
CN(C)C(=O)Cn1cc(-c2ccccc2)oc1=O	-6	2
CCN(CC)c1ccc(C=Nc2ccc(NC(C)=O)cc2)cc1	5	3
COc1cccc(C=C2Oc3c(ccc(O)c3CN3CCCCCC3)C2=O)c1OC	12	0
Cc1ccnc(NC(c2ccccc2C)c2ccc3cccnc3c2O)c1 (stereo not drawn)	99*	-11
O=C(c1ccccn1)N1CCCC(Nc2ncnc3c2CCC3)C1 (stereo not drawn)	-14	2
COc1ccc(CN([C@H](CO)CC(C)C)S(=O)(=O)N(Cc2ccccc2)[C@H](CO)CC(C)C)cc1	98*	-1
O=C(c1ccccn1)N1CCC2(C1)NCc1ccccc1NC2=NC1CCCC1 (stereo not drawn)	8	-6
CCC[C@H]1[C@@H](OC(=O)NCc2cccc(C(F)(F)F)c2)CC[C@@]23CCCN2C(=O)CCC[C@@H]13	2	-2
O=C1NN(c2ccc(Cl)c(Cl)c2)C(=O)/C1=C/c1ccc(-c2ccc3c(c2)C(=O)NC3=O)o1	5	-8
CCN(CC)c1ccc(CN2CCSCC2)cc1	25	0
Cc1onc(-c2c(Cl)cccc2Cl)c1C(=O)On1c(-c2ccccc2)nc2ccccc2c1=O	/	-3
COc1cc(C(=O)Nc2ccc(-n3nncc3-c3ccccc3)cc2)cc(OC)c1OC	46	-3
COc1cc(OC)c2c(-c3ccccc3)cc(=O)oc2c1C(CCN1CCOCC1)c1ccc(N(C)C)cc1 (stereo not drawn)	94*	-6
CCOc1cc(/C=C2\C(=O)NN(c3cccc(Br)c3)C2=O)cc(Cl)c1OCC	98*	-4
COc1cc(/C=C2/SC(=Nc3ccccc3)NC2=O)ccc1OCC#N	54*	-16
O=C(CC1Nc2ccccc2NC1=O)Nc1ccc([N+](=O)[O-])cc1 (stereo not drawn)	-3	-2
COc1ccc(Cl)cc1NC(=O)CSc1nc2c(c(=O)n1-c1ccccc1)SCC2	4	-7
COc1ccc(C(=O)N2CCCC2c2nc(-c3cccc(C)c3)no2)cn1 (stereo not drawn)	4	-2
SMILES	mHTT-CaM PPI inh	Pf apPOL inh
Cc1ccc(CNC(=O)c2c[nH]n3c(=O)cc(C)nc23)cc1	6	-4
CC(=NS(=O)(=O)c1ccc(C)cc1)N1CCOCC1	-3	4
O=C(Nc1cccc2cccnc12)c1cccc([N+](=O)[O-])c1	-1	1
Cc1nnc(N2C(=O)C(O)=C(C(=O)c3ccco3)C2c2ccccc2F)s1 (stereo not drawn)	57*	-19
O=C(c1c[nH]c2ccccc12)N1CCC2(CC1)NC(=O)N(Cc1ccccc1Cl)C2=O	98*	-7
Cc1cc(C=O)c(C)n1-c1ccncc1	2	-1
CSc1cccc(NC(=O)C(=O)NCc2cc(C)oc2C)c1	-8	3
COc1ccc(C2=NN(C(=O)CN(C)C(C)=O)C(c3ccc(Cl)cc3)C2)cc1 (stereo not drawn)	35	-10
CCOC1=NN(c2ccc([N+](=O)[O-])cc2)C(=O)/C1=C/c1ccc(Cl)c(Cl)c1	32	8
CC(=O)COc1ccc2c(c1)OC(=CC1=Cc3ccccc3OC1)C2=O	-2	-2
Cc1ccccc1-n1[nH]c(C)c(C=Nc2ccc([N+](=O)[O-])cc2)c1=O	11	4
N=C1S/C(=C\c2ccc(-c3cccc(C(=O)O)c3)o2)C(=O)N1c1nonc1N	47	-1
C=CCc1cc(OC)ccc1OCC(O)CN1CCN(c2ccc(OC)cc2)CC1 (stereo not drawn)	50*!	-3
CC1CCc2nn(CC(=O)Nc3ccc4c(c3)OCO4)c(=O)cc2C1 (stereo not drawn)	0	-1
CN(C)C(=O)C1CCc2nc(N3CCN(C(=O)C4CCC4)CC3)sc2C1 (stereo not drawn)	2	0
COc1ccccc1NC(=O)c1c(NCc2cccnc2)sc2c1CCCC2	71*	-22
COc1ccc(Nc2cc(C(=O)N3CCSCC3)nc3ccccc23)cc1	25	-12
COC(=O)CNC(=O)N1CCCC1c1ccc(OC)cc1 (stereo not drawn)	4	-6
O=C(NC(c1cccc(F)c1)c1ccc2cccnc2c1O)c1ccccc1 (stereo not drawn)	100*	-4
